Data published in publication PMC7862700, “An all-to-all approach to the identification of sequence-specific readers for epigenetic DNA modifications on cytosine”.

Assays:
Assay in all cases: DAPPL (digital affinity profiling via proximity ligation, sequencing); 10 mM Tris-HCl pH 7.5, 50 mM NaCl, 1 mM DTT, 4% glycerol, room temperature, 30 min; GST-TFs on glutathione beads, 16-mer random dsDNA library, 0.1% formaldehyde crosslink after washing; high values mean tight binding
FEV = target: T1, FEV (Homo sapiens, UniProt Q99581 1-238); conditions: protein: recombinant; tags: N-terminal GST; dsDNA, one strand shown
T1 sequence: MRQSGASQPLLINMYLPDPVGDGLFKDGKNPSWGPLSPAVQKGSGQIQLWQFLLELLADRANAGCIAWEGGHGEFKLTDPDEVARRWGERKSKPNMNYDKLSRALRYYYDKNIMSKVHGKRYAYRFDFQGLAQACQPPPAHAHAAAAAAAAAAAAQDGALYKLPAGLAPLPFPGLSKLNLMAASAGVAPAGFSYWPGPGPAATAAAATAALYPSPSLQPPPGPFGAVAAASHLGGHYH
Outline: (§1)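 Each value of binding signal is a hexamer's read frequency for a factor divided by the same hexamer's frequency in the tag-only sample. Barcoded, bead-captured GST fusions of human transcription factors made in yeast were pooled with that sample and incubated with 200 nmole of a random double-stranded 16-mer DNA library in Tris/NaCl/DTT/glycerol buffer at room temperature for 30 min. Washing, 0.1% formaldehyde crosslinking, proximity ligation, PCR and Illumina NextSeq500 sequencing followed.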

ETV5 = ETV5 (Homo sapiens, UniProt P41161 1-510); conditions: protein: recombinant; tags: N-terminal GST; dsDNA, one strand shown
ETV5, sequence (P41161 whole entry): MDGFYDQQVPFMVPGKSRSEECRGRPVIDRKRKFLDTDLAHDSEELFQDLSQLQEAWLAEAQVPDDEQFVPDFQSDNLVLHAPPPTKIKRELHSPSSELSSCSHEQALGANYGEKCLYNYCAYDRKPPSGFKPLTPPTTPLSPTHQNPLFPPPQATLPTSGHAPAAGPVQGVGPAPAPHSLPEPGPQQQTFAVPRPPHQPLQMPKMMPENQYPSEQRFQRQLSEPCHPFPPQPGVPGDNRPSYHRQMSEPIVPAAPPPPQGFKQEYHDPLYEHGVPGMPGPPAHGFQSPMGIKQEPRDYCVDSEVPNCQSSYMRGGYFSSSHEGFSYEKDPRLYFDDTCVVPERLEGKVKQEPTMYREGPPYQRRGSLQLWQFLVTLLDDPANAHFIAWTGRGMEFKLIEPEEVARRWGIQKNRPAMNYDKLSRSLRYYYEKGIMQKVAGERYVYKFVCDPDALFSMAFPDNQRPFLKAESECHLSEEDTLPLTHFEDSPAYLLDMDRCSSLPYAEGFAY
Outline: as §1

HSF1 = HSF1 (Homo sapiens, UniProt Q00613 1-529); conditions: protein: recombinant; tags: N-terminal GST; chain copies: 3; dsDNA, one strand shown
HSF1, sequence (Q00613 whole entry): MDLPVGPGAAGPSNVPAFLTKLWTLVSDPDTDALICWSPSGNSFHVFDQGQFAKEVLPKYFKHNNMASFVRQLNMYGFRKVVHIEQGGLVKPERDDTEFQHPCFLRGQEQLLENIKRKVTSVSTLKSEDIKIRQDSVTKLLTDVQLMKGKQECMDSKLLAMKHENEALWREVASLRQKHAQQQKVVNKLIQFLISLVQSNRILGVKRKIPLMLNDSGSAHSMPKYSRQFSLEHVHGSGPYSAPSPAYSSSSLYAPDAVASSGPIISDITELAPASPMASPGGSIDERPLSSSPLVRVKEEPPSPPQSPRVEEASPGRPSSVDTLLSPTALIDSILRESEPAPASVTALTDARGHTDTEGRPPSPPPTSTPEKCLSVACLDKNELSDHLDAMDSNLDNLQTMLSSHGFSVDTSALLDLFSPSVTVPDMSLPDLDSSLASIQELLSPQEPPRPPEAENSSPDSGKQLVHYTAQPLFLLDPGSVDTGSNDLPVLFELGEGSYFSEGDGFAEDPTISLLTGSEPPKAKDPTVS
Outline: as §1

SPIC = target: T2, SPIC (Homo sapiens, UniProt Q8N5J4 1-248); conditions: protein: recombinant; tags: N-terminal GST; dsDNA, one strand shown
T2 sequence: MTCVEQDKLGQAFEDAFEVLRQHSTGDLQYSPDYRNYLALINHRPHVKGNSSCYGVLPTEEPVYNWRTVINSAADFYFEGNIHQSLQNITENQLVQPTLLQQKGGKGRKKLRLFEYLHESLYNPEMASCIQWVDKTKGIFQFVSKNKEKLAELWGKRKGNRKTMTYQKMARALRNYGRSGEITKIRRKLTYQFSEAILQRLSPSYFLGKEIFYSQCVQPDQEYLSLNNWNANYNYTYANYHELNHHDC
Outline: as §1

ELF4 = ELF4 (Homo sapiens, UniProt Q99607 1-663); conditions: protein: recombinant; tags: N-terminal GST; dsDNA, one strand shown
ELF4, sequence (Q99607 whole entry): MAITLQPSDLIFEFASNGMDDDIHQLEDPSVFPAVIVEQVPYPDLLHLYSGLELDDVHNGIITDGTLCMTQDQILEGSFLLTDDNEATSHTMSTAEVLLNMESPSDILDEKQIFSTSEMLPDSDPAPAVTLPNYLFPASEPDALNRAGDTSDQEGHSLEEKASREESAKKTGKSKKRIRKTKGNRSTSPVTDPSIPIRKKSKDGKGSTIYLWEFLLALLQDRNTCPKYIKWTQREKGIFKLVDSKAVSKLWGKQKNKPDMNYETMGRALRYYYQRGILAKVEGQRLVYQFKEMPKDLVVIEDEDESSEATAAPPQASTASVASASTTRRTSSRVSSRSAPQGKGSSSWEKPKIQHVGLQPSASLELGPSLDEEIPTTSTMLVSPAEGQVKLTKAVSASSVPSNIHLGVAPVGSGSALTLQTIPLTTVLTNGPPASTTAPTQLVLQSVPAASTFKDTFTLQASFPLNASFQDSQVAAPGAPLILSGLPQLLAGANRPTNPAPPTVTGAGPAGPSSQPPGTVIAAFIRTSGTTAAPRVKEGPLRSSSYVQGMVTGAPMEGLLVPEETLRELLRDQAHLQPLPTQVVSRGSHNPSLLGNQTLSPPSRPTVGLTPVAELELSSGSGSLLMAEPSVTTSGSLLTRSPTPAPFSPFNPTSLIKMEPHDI
Outline: as §1

ELK4 = target: T3, ELK4 (Homo sapiens, UniProt P28324-2 1-405); conditions: protein: recombinant; tags: N-terminal GST; dsDNA, one strand shown
T3 sequence: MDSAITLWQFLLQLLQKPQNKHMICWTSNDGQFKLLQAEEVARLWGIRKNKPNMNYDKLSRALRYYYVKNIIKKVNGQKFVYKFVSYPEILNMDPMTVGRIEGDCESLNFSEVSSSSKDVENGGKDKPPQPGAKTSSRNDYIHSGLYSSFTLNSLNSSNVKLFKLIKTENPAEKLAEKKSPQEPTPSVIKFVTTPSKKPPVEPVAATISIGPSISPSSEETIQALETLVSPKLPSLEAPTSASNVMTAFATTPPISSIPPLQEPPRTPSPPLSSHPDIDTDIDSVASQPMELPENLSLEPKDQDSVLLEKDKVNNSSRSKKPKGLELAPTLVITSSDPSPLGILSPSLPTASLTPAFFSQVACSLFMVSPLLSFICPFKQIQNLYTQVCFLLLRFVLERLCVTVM
Outline: as §1

ETV2 = target: T4, ETV2 (Homo sapiens, UniProt O00321 1-342); conditions: protein: recombinant; tags: N-terminal GST; dsDNA, one strand shown
T4 sequence: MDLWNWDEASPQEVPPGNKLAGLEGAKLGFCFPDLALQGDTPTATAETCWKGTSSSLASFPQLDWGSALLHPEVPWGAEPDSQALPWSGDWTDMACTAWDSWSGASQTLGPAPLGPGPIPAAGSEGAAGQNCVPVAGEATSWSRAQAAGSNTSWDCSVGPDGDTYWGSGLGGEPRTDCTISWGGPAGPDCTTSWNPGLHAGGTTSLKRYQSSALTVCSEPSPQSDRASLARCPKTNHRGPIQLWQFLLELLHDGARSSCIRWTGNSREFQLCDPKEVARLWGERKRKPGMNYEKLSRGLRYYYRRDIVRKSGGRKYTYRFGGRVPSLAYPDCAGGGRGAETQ
Outline: as §1

ELF3 = target: T5, ELF3 (Homo sapiens, UniProt P78545 1-371); conditions: protein: recombinant; tags: N-terminal GST; dsDNA, one strand shown
T5 sequence: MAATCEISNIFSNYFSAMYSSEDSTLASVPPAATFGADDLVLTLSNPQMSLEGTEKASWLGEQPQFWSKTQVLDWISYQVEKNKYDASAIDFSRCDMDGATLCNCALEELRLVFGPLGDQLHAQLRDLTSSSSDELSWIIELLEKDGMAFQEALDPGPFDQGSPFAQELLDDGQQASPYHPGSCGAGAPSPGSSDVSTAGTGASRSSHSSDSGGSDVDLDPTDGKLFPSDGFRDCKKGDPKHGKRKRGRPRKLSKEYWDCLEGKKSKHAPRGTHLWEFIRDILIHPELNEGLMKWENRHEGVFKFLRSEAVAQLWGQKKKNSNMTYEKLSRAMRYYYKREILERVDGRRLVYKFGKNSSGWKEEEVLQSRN
Outline: as §1

CRX = CRX (Homo sapiens, UniProt O43186 1-299); conditions: protein: recombinant; tags: N-terminal GST; dsDNA, one strand shown
CRX, sequence (O43186 whole entry): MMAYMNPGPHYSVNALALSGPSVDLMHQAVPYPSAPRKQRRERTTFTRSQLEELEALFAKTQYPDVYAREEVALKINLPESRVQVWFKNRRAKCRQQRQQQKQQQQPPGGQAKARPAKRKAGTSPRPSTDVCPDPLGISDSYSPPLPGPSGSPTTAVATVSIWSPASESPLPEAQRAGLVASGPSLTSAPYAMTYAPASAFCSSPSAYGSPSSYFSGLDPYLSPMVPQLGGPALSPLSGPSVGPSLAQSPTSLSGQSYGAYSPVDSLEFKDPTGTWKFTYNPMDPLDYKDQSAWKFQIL
Outline: as §1

ETV1 = ETV1 (Homo sapiens, UniProt P50549 1-477); conditions: protein: recombinant; tags: N-terminal GST; dsDNA, one strand shown
ETV1, sequence (P50549 whole entry): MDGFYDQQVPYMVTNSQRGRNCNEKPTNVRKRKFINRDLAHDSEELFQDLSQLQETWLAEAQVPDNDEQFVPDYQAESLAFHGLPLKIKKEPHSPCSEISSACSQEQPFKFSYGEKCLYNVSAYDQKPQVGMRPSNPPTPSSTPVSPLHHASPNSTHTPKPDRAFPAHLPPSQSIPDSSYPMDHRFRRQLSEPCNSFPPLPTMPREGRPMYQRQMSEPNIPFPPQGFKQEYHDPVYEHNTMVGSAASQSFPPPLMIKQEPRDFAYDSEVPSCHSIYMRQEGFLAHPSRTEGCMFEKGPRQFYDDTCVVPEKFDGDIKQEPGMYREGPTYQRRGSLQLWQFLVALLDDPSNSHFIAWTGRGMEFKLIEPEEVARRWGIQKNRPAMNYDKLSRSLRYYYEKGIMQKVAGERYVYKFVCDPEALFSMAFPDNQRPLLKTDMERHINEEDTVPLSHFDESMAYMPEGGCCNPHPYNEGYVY
Outline: as §1

ERF = target: T6, ERF (Homo sapiens, UniProt P50548 1-548); conditions: protein: recombinant; tags: N-terminal GST; dsDNA, one strand shown
T6 sequence: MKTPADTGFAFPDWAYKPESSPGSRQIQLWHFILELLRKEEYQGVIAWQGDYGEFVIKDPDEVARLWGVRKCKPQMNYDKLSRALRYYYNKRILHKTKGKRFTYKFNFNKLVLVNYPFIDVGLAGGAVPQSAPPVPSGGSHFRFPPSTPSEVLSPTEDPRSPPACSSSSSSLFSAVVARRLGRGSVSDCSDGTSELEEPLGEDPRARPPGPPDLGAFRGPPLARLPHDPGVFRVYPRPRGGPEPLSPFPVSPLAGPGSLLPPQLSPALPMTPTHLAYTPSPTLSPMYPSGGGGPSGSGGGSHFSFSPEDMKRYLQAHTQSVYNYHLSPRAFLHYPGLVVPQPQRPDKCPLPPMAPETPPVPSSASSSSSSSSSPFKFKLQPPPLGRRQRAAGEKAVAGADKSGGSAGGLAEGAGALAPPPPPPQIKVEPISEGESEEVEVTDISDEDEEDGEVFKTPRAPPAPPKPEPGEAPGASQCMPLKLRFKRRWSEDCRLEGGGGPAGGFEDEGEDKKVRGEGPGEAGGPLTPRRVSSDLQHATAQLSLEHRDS
Outline: as §1

ETV3L = target: T7, ETV3L (Homo sapiens, UniProt Q6ZN32 1-361); conditions: protein: recombinant; tags: N-terminal GST; dsDNA, one strand shown
T7 sequence: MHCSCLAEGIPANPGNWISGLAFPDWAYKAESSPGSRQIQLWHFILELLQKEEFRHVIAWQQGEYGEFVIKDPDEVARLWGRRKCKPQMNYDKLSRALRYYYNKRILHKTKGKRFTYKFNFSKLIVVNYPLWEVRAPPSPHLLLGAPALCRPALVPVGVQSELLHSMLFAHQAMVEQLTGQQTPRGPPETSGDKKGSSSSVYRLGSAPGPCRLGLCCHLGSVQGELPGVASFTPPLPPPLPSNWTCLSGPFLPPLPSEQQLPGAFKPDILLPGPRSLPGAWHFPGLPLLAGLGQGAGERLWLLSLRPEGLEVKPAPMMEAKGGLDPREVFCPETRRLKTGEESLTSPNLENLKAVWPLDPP
Outline: as §1

ETS2 = target: T8, ETS2 (Homo sapiens, UniProt P15036 1-469); conditions: protein: recombinant; tags: N-terminal GST; dsDNA, one strand shown
T8 sequence: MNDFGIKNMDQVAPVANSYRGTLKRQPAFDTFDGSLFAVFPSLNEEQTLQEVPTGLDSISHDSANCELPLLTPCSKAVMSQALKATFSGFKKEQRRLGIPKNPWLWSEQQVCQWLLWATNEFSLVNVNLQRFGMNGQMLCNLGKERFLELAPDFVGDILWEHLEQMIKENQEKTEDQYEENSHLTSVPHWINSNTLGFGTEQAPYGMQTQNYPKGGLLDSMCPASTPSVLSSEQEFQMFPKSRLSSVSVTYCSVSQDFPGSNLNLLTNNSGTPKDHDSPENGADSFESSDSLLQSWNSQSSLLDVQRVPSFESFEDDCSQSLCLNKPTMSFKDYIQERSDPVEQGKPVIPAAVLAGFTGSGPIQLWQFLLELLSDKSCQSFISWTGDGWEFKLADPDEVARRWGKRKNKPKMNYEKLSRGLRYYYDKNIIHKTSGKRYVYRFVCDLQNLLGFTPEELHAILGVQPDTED
Outline: as §1

SPDEF = target: T9, SPDEF (Homo sapiens, UniProt O95238 1-335); conditions: protein: recombinant; tags: N-terminal GST; dsDNA, one strand shown
T9 sequence: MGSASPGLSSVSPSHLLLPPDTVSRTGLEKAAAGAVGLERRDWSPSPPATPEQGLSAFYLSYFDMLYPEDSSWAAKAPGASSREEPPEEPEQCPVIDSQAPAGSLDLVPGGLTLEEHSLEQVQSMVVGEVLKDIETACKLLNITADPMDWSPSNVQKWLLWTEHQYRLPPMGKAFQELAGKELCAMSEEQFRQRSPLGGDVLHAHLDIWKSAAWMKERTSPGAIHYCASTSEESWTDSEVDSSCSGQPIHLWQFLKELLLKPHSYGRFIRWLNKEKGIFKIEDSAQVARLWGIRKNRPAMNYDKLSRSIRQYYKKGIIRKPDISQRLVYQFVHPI
Outline: as §1

ETV7 = target: T10, ETV7 (Homo sapiens, UniProt Q9Y603 1-341); conditions: protein: recombinant; tags: N-terminal GST; dsDNA, one strand shown
T10 sequence: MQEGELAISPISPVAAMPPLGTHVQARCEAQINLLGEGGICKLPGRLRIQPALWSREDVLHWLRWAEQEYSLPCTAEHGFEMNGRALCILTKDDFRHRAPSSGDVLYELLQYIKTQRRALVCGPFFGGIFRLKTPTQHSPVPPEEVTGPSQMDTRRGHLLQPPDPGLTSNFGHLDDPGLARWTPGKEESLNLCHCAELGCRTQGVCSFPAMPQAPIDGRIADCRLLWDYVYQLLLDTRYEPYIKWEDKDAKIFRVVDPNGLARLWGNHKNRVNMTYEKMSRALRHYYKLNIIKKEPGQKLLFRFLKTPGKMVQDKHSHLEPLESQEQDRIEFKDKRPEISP
Outline: as §1

ELF5 = target: T11, ELF5 (Homo sapiens, UniProt Q9UKW6-2 1-255); conditions: protein: recombinant; tags: N-terminal GST; dsDNA, one strand shown
T11 sequence: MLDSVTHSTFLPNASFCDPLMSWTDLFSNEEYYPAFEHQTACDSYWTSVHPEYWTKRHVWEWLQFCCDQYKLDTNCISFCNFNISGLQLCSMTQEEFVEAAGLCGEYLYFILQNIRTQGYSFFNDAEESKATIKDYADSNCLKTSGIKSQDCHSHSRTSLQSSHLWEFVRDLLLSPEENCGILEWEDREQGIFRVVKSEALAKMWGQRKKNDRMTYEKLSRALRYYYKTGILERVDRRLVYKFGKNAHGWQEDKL
Outline: as §1

ETV3 = target: T12, ETV3 (Homo sapiens, UniProt P41162-2 1-143); conditions: protein: recombinant; tags: N-terminal GST; dsDNA, one strand shown
T12 sequence: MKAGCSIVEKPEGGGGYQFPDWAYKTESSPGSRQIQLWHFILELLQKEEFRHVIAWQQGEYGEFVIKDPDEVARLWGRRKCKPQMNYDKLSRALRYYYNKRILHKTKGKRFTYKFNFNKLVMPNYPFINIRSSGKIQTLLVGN
Outline: as §1

ETV6 = ETV6 (Homo sapiens, UniProt P41212 1-452); conditions: protein: recombinant; tags: N-terminal GST; dsDNA, one strand shown
ETV6, sequence (P41212 whole entry): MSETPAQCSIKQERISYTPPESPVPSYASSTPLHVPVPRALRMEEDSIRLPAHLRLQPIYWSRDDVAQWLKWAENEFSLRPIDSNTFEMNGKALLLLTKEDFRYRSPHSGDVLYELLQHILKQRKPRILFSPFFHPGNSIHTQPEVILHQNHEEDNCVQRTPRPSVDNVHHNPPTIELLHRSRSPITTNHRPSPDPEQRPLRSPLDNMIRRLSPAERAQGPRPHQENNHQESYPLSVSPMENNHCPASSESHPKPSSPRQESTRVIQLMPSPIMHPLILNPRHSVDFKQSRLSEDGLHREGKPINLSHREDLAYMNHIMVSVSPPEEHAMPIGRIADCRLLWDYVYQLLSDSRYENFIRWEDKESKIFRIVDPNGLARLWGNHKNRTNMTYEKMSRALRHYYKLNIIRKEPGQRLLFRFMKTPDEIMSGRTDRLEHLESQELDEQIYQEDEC
Outline: as §1

CGAGCA
binding signal (FEV): 1.16 fold enrichment (6-mer frequency, TF over GST control) | binding signal (ETV5): 1.1 fold enrichment (6-mer frequency, TF over GST control) | binding signal (HSF1): 1.38 fold enrichment (6-mer frequency, TF over GST control) | binding signal (SPIC): 1.1 fold enrichment (6-mer frequency, TF over GST control) | binding signal (ELF4): 1.13 fold enrichment (6-mer frequency, TF over GST control) | binding signal (ELK4): 1.17 fold enrichment (6-mer frequency, TF over GST control) | binding signal (ETV2): 1.34 fold enrichment (6-mer frequency, TF over GST control) | binding signal (ELF3): 1.29 fold enrichment (6-mer frequency, TF over GST control) | binding signal (CRX): 1.04 fold enrichment (6-mer frequency, TF over GST control) | binding signal (ETV1): 1.11 fold enrichment (6-mer frequency, TF over GST control) | binding signal (ERF): 1.17 fold enrichment (6-mer frequency, TF over GST control) | binding signal (ETV3L): 1.13 fold enrichment (6-mer frequency, TF over GST control) | binding signal (ETS2): 1.06 fold enrichment (6-mer frequency, TF over GST control) | binding signal (SPDEF): 1.18 fold enrichment (6-mer frequency, TF over GST control) | binding signal (ETV7): 1.06 fold enrichment (6-mer frequency, TF over GST control) | binding signal (ELF5): 1.03 fold enrichment (6-mer frequency, TF over GST control) | binding signal (ETV3): 1.04 fold enrichment (6-mer frequency, TF over GST control) | binding signal (ETV6): 1.06 fold enrichment (6-mer frequency, TF over GST control)
